# According to PubChem BioAssay (NCI):
# Values joined by “and” are separate entries in the source; they are usually repeats but may differ in a detail not shown here. Equal entries are not always repeated. This is part of a sample that, as a whole, favours compounds with a hit. Of some 83,000 tested, about 20% had one in any assay.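 In brief: 96-well plates, 48 h treatment, single concentration, percent growth endpoint.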 Active and inactive are the calls of the source. The calls were made as follows: active = growth percent below 10; inactive = the rest.
# What was measured:
# Experiment in all cases: NCI-60 one-dose screen, 48 h (100 = growth as untreated, 0 = no growth, -100 = all killed)
# Details in all cases: 10 µM unless noted
# HCT-15 colon = tested on: HCT-15 colon
# HT29 colon = tested on: HT29 colon
# SNB-75 CNS = tested on: SNB-75 CNS
# SNB-19 CNS = tested on: SNB-19 CNS
# U251 CNS = tested on: U251 CNS
# PC-3 prostate = tested on: PC-3 prostate
# SK-MEL-5 melanoma = tested on: SK-MEL-5 melanoma
# UACC-62 melanoma = tested on: UACC-62 melanoma
# LOX IMVI melanoma = tested on: LOX IMVI melanoma
# SK-MEL-28 melanoma = tested on: SK-MEL-28 melanoma
SMILES,growth (HCT-15 colon),growth (HT29 colon),growth (SNB-75 CNS),growth (SNB-19 CNS),growth (U251 CNS),growth (PC-3 prostate),growth (SK-MEL-5 melanoma),growth (UACC-62 melanoma),growth (LOX IMVI melanoma),growth (SK-MEL-28 melanoma)
Cc1ccc(NC(=O)c2ccc(CN3CCN(C)CC3)cc2)cc1Nc1nccc(-c2cccnc2)n1,88.5% (inactive) and 48.2% (inactive),52.9% (inactive) and 24.1% (inactive),99.4% (inactive) and 82.5% (inactive),112% (inactive) and 95% (inactive),89.4% (inactive) and 65.7% (inactive),89.4% (inactive) and 72% (inactive),77.7% (inactive) and 63.2% (inactive),92.3% (inactive) and 87.9% (inactive),88.4% (inactive) and 77.1% (inactive),109% (inactive) and 77.8% (inactive)
CC(=O)c1c(C)nc(SCC(=O)Nc2ccc(Cl)cc2)n1-c1ccc(Cl)cc1,84.6% (inactive),83% (inactive),73.1% (inactive),93.7% (inactive),89.8% (inactive),71.8% (inactive),81.9% (inactive),69.7% (inactive),93.1% (inactive),104% (inactive)
O=S(=O)(Nc1cc(Sc2cccc3cccnc23)c(O)c2ccccc12)c1ccc(F)cc1,-42.9% (active),-40.9% (active),63.8% (inactive),42.1% (inactive),5.35% (active),17% (inactive),-40.2% (active),-26.9% (active),-60.7% (active),-16.2% (active)
O=C([C@H]1C[C@H]1c1ccc(S(F)(F)(F)(F)F)cc1)N1CCN(c2cc(Cl)ccc2C(F)(F)F)CC1,88.1% (inactive),67.5% (inactive),101% (inactive),97.1% (inactive),94.2% (inactive),74.2% (inactive),89.9% (inactive),67.4% (inactive),102% (inactive),97.1% (inactive)
NS(=O)(=O)OCC1OC(n2cnc3cncnc32)C(O)C1O (stereo not given),22% [0.1 µM] (inactive) and 8.65% [0.1 µM] (active),13.7% [0.1 µM] (inactive) and 14.3% [0.1 µM] (inactive),32.3% [0.1 µM] (inactive) and 40.4% [0.1 µM] (inactive),-4.22% [0.1 µM] (active) and 0.183% [0.1 µM] (active),-11.8% [0.1 µM] (active),21% [0.1 µM] (inactive) and 17.8% [0.1 µM] (inactive),49.4% [0.1 µM] (inactive),44.2% [0.1 µM] (inactive) and 42.4% [0.1 µM] (inactive),5.02% [0.1 µM] (active) and 5.99% [0.1 µM] (active),38.5% [0.1 µM] (inactive) and 37.4% [0.1 µM] (inactive)
Cc1oc2c(Cc3ccc(NC(=O)c4ccc(Cl)cc4)cc3)ncnc2c1C(=O)NO,103% (inactive),89.6% (inactive),106% (inactive),105% (inactive),104% (inactive),97.7% (inactive),86.1% (inactive),89.9% (inactive),102% (inactive),107% (inactive)
COc1ccc(/C=C2\COc3ccc(O)c(O)c3C2=O)c(OC)c1OC,1.33% (active),44.7% (inactive),37.9% (inactive),28.2% (inactive),14.4% (inactive),36.8% (inactive),35.5% (inactive),-56.9% (active),0.166% (active),58% (inactive)
Clc1nccc2c(-c3csc(-c4c[nH]c5ccc(Br)cc45)n3)c[nH]c12,-49.4% (active),5.95% (active),21% (inactive),44.6% (inactive),-2.09% (active),19.9% (inactive),47.2% (inactive),17% (inactive),-31.9% (active),-8.62% (active)
CC[C@@H]1NC(=O)[C@H]([C@H](O)[C@H](C)C/C=C/c2ccc(CN3C(=O)C(C)=C(C)C3=O)cc2)N(C)C(=O)[C@H](C(C)C)N(C)C(=O)[C@H](CC(C)C)N(C)C(=O)[C@H](CC(C)C)N(C)C(=O)[C@@H](C)NC(=O)[C@H](C)NC(=O)[C@H](CC(C)C)N(C)C(=O)[C@H](C(C)C)NC(=O)[C@H](CC(C)C)N(C)C(=O)CN(C)C1=O,67.8% (inactive),64.9% (inactive),72.8% (inactive),76.1% (inactive),71.2% (inactive),39.8% (inactive),60.5% (inactive),73.3% (inactive),68.6% (inactive),82.3% (inactive)
O=C1/C(=C/c2cn(-c3ccccc3)nc2-c2ccccc2)SC(=S)N1c1ccccc1,101% (inactive),108% (inactive),97.2% (inactive),93.4% (inactive),103% (inactive),77.9% (inactive),98.9% (inactive),87.5% (inactive),86.8% (inactive),97.4% (inactive)
CCCCCCCCCCCCCCCCCCn1cc(COc2ccc(C=O)cc2)nn1,95.9% (inactive),91.6% (inactive),104% (inactive),97.5% (inactive),107% (inactive),99% (inactive),103% (inactive),91.2% (inactive),85.5% (inactive),109% (inactive)
CSc1nnc(-c2cc3c([nH]c4ccccc43)c(-c3cccc(O)c3)n2)n1-c1ccc(C)cc1,23.2% (inactive),8.92% (active),30.1% (inactive),54.3% (inactive),29.4% (inactive),25.8% (inactive),13.5% (inactive),40.1% (inactive),29.3% (inactive),9.42% (active)
O=C(NCc1ccc(Cn2c(=O)sn(-c3ccc(Cl)cc3)c2=O)cc1)OCc1ccc2c(Cl)cc(Cl)c(O)c2n1,15.7% (inactive),111% (inactive),69% (inactive),39.1% (inactive),36.3% (inactive),35.5% (inactive),33% (inactive),33.4% (inactive),31.6% (inactive),47% (inactive)
c1cc(NCCCCN2CCOCC2)c2ccc3c(ccc4c(NCCN5CCOCC5)ccnc43)c2n1,70.7% (inactive),83.1% (inactive),86.8% (inactive),68.2% (inactive),92.4% (inactive),57.2% (inactive),98.7% (inactive),98.9% (inactive),45.9% (inactive),94% (inactive)
CCCCCCCCn1ccc2cc(NC(=O)CN3CCN(c4nc(C)cc(N5CCCCC5)n4)CC3)ccc21,73.2% (inactive),57.4% (inactive),87.6% (inactive),94.3% (inactive),80.4% (inactive),71.8% (inactive),82.1% (inactive),81.2% (inactive),103% (inactive),94.6% (inactive)
COc1cc(C=O)ccc1Oc1ccc([N+](=O)[O-])cc1[N+](=O)[O-],108% (inactive),108% (inactive),93.1% (inactive),90.3% (inactive),93.2% (inactive),94.4% (inactive),98.6% (inactive),82.3% (inactive),82% (inactive),107% (inactive)
CCOc1ccc(N2C(N)=NC(N)=NC2(C)C)cc1,99.9% (inactive),2.75% (active) and 87.4% (inactive),-3.85% (active) and 82.7% (inactive),40.3% (inactive) and 98.2% (inactive),20% (inactive) and 68.6% (inactive),16% (inactive) and 39.3% (inactive),4.48% (active) and 102% (inactive),41.4% (inactive) and 95.4% (inactive),36.7% (inactive) and 90.1% (inactive),31.2% (inactive) and 113% (inactive)
O=c1oc2c(Br)cc(Br)cc2cc1-c1cc(-c2ccc(-c3cc(-c4cc5cc(Br)cc(Br)c5oc4=O)nc(-c4cc5cc(Br)cc(Br)c5oc4=O)c3)cc2)cc(-c2cc3cc(Br)cc(Br)c3oc2=O)n1,111% (inactive),90.8% (inactive),105% (inactive),101% (inactive),107% (inactive),97.5% (inactive),108% (inactive),102% (inactive),99.5% (inactive),112% (inactive)
O=C1OCC2=C1C(c1cccc([N+](=O)[O-])c1)c1cc3c(cc1N2CCO)CCC3 (stereo not given),9.41% (active),3.43% (active),41.9% (inactive),25% (inactive),13.8% (inactive),21.7% (inactive),1.24% (active),43.9% (inactive),20.5% (inactive),53.7% (inactive)
O=C(Nc1ccc(F)cc1)c1cc2cc(Nc3nc(-c4ccccc4)nc4ccccc34)ccc2oc1=O,112% (inactive),98.4% (inactive),102% (inactive),109% (inactive),97.4% (inactive),99.4% (inactive),105% (inactive),102% (inactive),93.5% (inactive),111% (inactive)
OCCN1CCN(CC/C=C2\c3ccccc3Sc3ccc(Cl)cc32)CC1,-38.8% (active) and 8.86% (active),-41.8% (active) and -43.3% (active),60.2% (inactive) and 133% (inactive),58.4% (inactive) and 72.6% (inactive),27.6% (inactive) and 28.6% (inactive),33.6% (inactive) and 39.2% (inactive),-83.5% (active) and -91.7% (active),-93.8% (active) and -68.5% (active),-30.2% (active) and 1.96% (active),-100% (active) and -78.1% (active)
Cn1cc(-c2csc(-c3c[nH]c4ccc(F)cc34)n2)c2cnccc21,-69.7% (active),-52.6% (active),-89.1% (active),14.3% (inactive),-74.6% (active),20.5% (inactive),-97% (active),-78.5% (active),-90.4% (active),-95.9% (active)
O=C(Nc1ccc2ncsc2c1)c1csc(Nc2ccc3[nH]ncc3c2)n1,26% (inactive),19.4% (inactive),21.6% (inactive),41.2% (inactive),38.6% (inactive),40.6% (inactive),9.43% (active),22.7% (inactive),45% (inactive),69.2% (inactive)
